{"source": "ChEMBL document CHEMBL3988442", "about": "“University of Dundee, Small-Polar-MMV Screening Library” (2021)", "note": "About 13,000 (27%) of roughly 48,000 compounds showed an effect of 50% or more. The list shows a part of the results.", "data": [{"test_system": "Wolbachia pipientis", "experiment": "Anti-Wolbachia Cell-Based Screen", "assay_type": "functional", "parameters": "scale not given: in the data most compounds retested in dose-response had high values", "conditions": "5 µM", "units": {"Percent Effect": "%"}, "values": [{"smiles": "COc1c(CNC2CCOc3c(Cl)cccc32)c(C)nn1C.Cl", "note": "(stereo not drawn)", "Percent Effect": -20.37}, {"smiles": "CCn1nccc1CNC(=O)Cn1cc2c(n1)c(C)nn2C(C)C", "Percent Effect": 116.7}, {"smiles": "Cc1cccc(CN2C(=O)CO[C@@H]3CN(Cc4nccn4C)C[C@H]32)c1.O=C(O)C(F)(F)F", "Percent Effect": 6.159}, {"smiles": "CCc1cnc(CN(C)C2CCN(Cc3nnc(C4CC4)n3C)C2)o1", "note": "(stereo not drawn)", "Percent Effect": 100.6}, {"smiles": "Cc1ccccc1C1CCN(C(=O)CCNC(=O)C(C)(C)C)C1", "note": "(stereo not drawn)", "Percent Effect": -3.334}, {"smiles": "Cn1cnc2c1CCN(Cc1cccc(C(N)=O)c1)C2", "Percent Effect": -6.228}, {"smiles": "CC(NCc1cccnc1)c1ccc(OCC(=O)NC2CC2)cc1", "note": "(stereo not drawn)", "Percent Effect": -5.583}, {"smiles": "CCN1CC[C@@H]2OC[C@H](C(=O)NCc3cccs3)C[C@@H]2C1", "Percent Effect": 91.2}, {"smiles": "COC(=O)N1CCN(Cc2ccccc2Cl)CC1", "Percent Effect": 0.9968}, {"smiles": "Cc1oncc1C(=O)N1CCC2(CCN(Cc3cccc(F)c3)C2=O)C1", "note": "(stereo not drawn)", "Percent Effect": 82.89}, {"smiles": "COCC(O)CN1CCC(NC(=O)c2cccc(C)c2)CC1", "note": "(stereo not drawn)", "Percent Effect": -8.408}, {"smiles": "O=C(NC1CC1)c1nc(Cn2c(C(F)F)nc3ccccc32)no1", "Percent Effect": 97.34}, {"smiles": "CCC(=O)N1CCC2(CC1)CC(CC(=O)N(C)C)c1ccc(F)cc12", "note": "(stereo not drawn)", "Percent Effect": 103}, {"smiles": "CCn1cnnc1C1CCN(C(=O)c2ccccc2F)CC1", "Percent Effect": 104.8}, {"smiles": "Cc1cc(CN2CCN(C(=O)C3(C#N)CCCC3)CC2)on1", "Percent Effect": -5.531}, {"smiles": "CC(C)N1[C@H](Cn2cncn2)C[C@@H]2CN(Cc3ccsc3)CC[C@@H]21.O=C(O)C(F)(F)F", "Percent Effect": 4.812}, {"smiles": "Cc1cc(C(=O)N2CCN(c3nc4c(F)cccc4s3)CC2)no1", "Percent Effect": 123.7}, {"smiles": "CCCN1CCc2nc(SCc3ccc(F)cc3)[nH]c(=O)c2C1", "Percent Effect": 101.4}, {"smiles": "CCOC(=O)[C@]12CCCN(Cc3nccs3)C[C@H]1CN(C(C)=O)C2.O=C(O)C(F)(F)F", "Percent Effect": 10.79}, {"smiles": "Cc1nc(-c2cn(CCN)nn2)n(-c2ccc(C(F)(F)F)cc2)n1", "Percent Effect": -70.01}, {"smiles": "CSc1ccc(OC(C)C(=O)Nc2c(C)n[nH]c2C)cc1", "note": "(stereo not drawn)", "Percent Effect": -3.157}, {"smiles": "CCC(C)N(Cc1sccc1C)C(=O)c1cc(N)ccn1", "note": "(stereo not drawn)", "Percent Effect": 107.3}, {"smiles": "CSc1ccsc1C(=O)NS(=O)(=O)c1cccc(C#N)c1", "Percent Effect": -50.61}, {"smiles": "C[C@]1(O)CN(Cc2cscn2)CC[C@@H]1Oc1cccc(F)c1", "Percent Effect": 131.8}, {"smiles": "O=C1CC(C(=O)O)C2(CCN(C(=O)Nc3ccccc3Cl)CC2)N1", "note": "(stereo not drawn)", "Percent Effect": 8.972}, {"smiles": "CC(C)CCS(=O)(=O)CC(=O)N1CCCC1c1cnn(C)c1", "note": "(stereo not drawn)", "Percent Effect": 5.656}, {"smiles": "Cc1ccc(OCC2CCCN(c3cc(C(N)=O)ccn3)C2)cc1", "note": "(stereo not drawn)", "Percent Effect": 0.1163}, {"smiles": "O=C(NCCC1Cc2ccccc2C1)N1CCCC(O)C1", "note": "(stereo not drawn)", "Percent Effect": -12.54}, {"smiles": "CC(C)c1nc(/C=C/c2cnn(-c3ccc(Cl)cc3)c2)ncc1C(=O)O", "Percent Effect": -7.437}, {"smiles": "Cc1cc(C(=O)N2CCCC3(C=Cc4ccccc4O3)CC2)cc(=O)[nH]1", "note": "(stereo not drawn)", "Percent Effect": 7.842}, {"smiles": "O=C(c1cccnc1)N1Cc2[nH]nc(COCCO)c2C1", "Percent Effect": -11.56}, {"smiles": "Cc1oncc1C(=O)N1CCC2(CCN(Cc3cccnc3)C2=O)C1.O=C(O)C(F)(F)F", "note": "(stereo not drawn)", "Percent Effect": 107.4}, {"smiles": "Cc1n[nH]c(CCC(=O)N2CCOC(Cc3ccccc3)C2)c1C", "note": "(stereo not drawn)", "Percent Effect": 0.4396}, {"smiles": "CCn1c(C)nnc1CN(C)C1CCN(CCOc2ccccc2)C1", "note": "(stereo not drawn)", "Percent Effect": 149.5}, {"smiles": "NC(=O)C1CCCN1Cc1nccn1CC(F)(F)F", "note": "(stereo not drawn)", "Percent Effect": -2.704}, {"smiles": "CCN1CC2(CCOCC2)c2cc(NS(=O)(=O)CC)ccc21.O=C(O)C(F)(F)F", "Percent Effect": 93.24}, {"smiles": "COc1ccccc1CC1CCCN(CCC(N)=O)C1", "note": "(stereo not drawn)", "Percent Effect": -12.09}, {"smiles": "CCn1cnnc1CCNC(=O)CCNC(=O)c1ccccc1F", "Percent Effect": 3.625}, {"smiles": "CCOCC(O)CNc1cncc(Br)c1", "note": "(stereo not drawn)", "Percent Effect": -4.889}, {"smiles": "CCN1CC(c2ccccc2)CC2(CCN(Cc3ncc[nH]3)CC2)C1", "note": "(stereo not drawn)", "Percent Effect": -4.226}, {"smiles": "COc1cccc(CN(C)C(=O)CN2CCN(c3nccn3C)CC2)c1", "Percent Effect": 6.217}, {"smiles": "CCN(CC1CN(Cc2ncc(C)o2)CCO1)c1cccnn1", "note": "(stereo not drawn)", "Percent Effect": 0.3637}, {"smiles": "O=C(O)C(F)(F)F.O=C(c1ncccn1)N1CC[C@H]2OCC[C@@]2(COc2ccccn2)C1", "Percent Effect": -10.25}, {"smiles": "CCCN(CC)C(=O)c1cc2c(c3ccccc3n2C)n1C(=O)N(C)C", "Percent Effect": -10.54}, {"smiles": "O=C(Nc1cn[nH]c1)N(CCCO)C1CCc2ccccc21", "note": "(stereo not drawn)", "Percent Effect": -15.52}, {"smiles": "COc1ccc(-n2nc(C(C)C)nc2Cn2cncn2)cc1", "Percent Effect": 2.008}, {"smiles": "Cc1nc(CN2CCC(Oc3ccc(F)cc3C)(C(=O)O)CC2)co1", "Percent Effect": -0.386}, {"smiles": "CSCCC(NC(N)=O)C(=O)NCc1ccc(-n2cccn2)cc1", "note": "(stereo not drawn)", "Percent Effect": -16.66}]}]}
